Screens: PubChem BioAssay, National Center for Advancing Translational Sciences (NCATS)
Pf growth 48h: inhibits P. falciparum growth in the first generation, 48 h; 310,000 tested, 5.9% active; Potency, µM (series often up to 28.7 µM), without a hit: at the highest dose activity change, negative = inhibition, usual class: inhibitors; P. falciparum luciferase growth in erythrocytes, 48 h; also: % is scaled to controls: 0 for no effect and ±100 for the full control effect
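In quantitative HTS format, infected erythrocytes bearing luciferase-reporter parasites were treated for a single generation at 37 C. Luminescence after adding detection reagent served as the growth measure.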
SARS PLpro yeast: blocks SARS-CoV papain-like protease in a yeast assay; S. cerevisiae expressing SARS-CoV PLpro, growth rescue; AID 485353; 330,000 tested, 0.19% active; Potency, µM (highest dose often 32.9 µM), inactives show at the top dose activity, positive = growth rescue, actives largely listed as activators; calls by dose curve; also: 0% is about no effect; nearly all actives have a fitted effect of over 55% in size
Sm TGR block: S. mansoni TGR enzyme inhibition; Q962Y6; Potency, µM (series often up to 114 µM), without a hit: at the highest dose activity change, negative = inhibition, actives largely listed as inhibitors; purified TGR, DTNB reduction, TNB absorbance 405 nm; 360,000 tested, 3% active; AID 485364; also: % is scaled to controls: 0 for no effect and ±100 for the full control effect; nearly all actives have a fitted effect of over 60% in size
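TGR 20 nM + NADPH 100 uM (dispensed conc.), cpd preinc 15 min RT; start with NADPH (500 uM addition) then DTNB (15 mM addition). Kinetic TNB absorbance, 405 nm filter. Four-parameter Hill fit across titration.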
AmpC detergent: blocks E. coli AmpC beta-lactamase in detergent assay | P00811 | AmpC hydrolysis of nitrocefin, absorbance 480 nm, 0.01% Triton | Potency, µM (doses to about 114 µM), for inactives: at the highest dose activity change, negative = inhibition, usual class: inhibitors | 370,000 tested, 0.041% active | AID 485294;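 also: 0% = no-compound wells and -100% = no-enzyme wells; nearly all actives have a fitted effect of over 25% in size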
Target sequence (P00811 whole entry, looked up): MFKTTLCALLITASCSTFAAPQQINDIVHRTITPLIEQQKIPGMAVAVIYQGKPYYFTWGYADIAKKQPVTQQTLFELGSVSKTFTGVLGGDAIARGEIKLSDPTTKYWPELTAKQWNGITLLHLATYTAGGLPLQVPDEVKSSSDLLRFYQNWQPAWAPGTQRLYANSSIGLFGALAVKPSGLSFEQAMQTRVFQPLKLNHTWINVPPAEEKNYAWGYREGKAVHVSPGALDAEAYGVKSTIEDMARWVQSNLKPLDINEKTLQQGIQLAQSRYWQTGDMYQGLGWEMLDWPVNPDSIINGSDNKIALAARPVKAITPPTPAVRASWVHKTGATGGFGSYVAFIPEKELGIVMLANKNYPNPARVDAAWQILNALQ
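AmpC (5.3 nM in the dispensed reagent) in 20 mM phosphate pH 7.0 with 0.01% (detergent screen) or 0.0001% Triton X-100 was preincubated with compounds for 15 min at room temperature. Nitrocefin was then added from an 800 uM solution, and hydrolysis was followed at 480 nm.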
Pf growth 96h: P. falciparum growth inhibition at 96 hour, primary screen for plastid delayed-death inhibitors | P. falciparum luciferase reporter growth, 96 h | Potency, µM (highest dose often 28.7 µM), inactives show at the highest dose activity change, negative = inhibition, usual class: inhibitors | 320,000 tested, 6.9% active; also: % is scaled to controls: 0 for no effect and ±100 for the full control effect
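Delayed-death screen, second-generation endpoint: infected erythrocytes, 2% hematocrit, 0.05% parasitemia final; 96 hours at 37 C, 5% CO2; luciferase detection reagent; luminescence decrease equals reduced growth.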
AmpC inh no detg: blocks E. coli AmpC beta-lactamase in detergent-free assay; AmpC nitrocefin hydrolysis, absorbance 480 nm, 0.0001% Triton; P00811; 330,000 tested, 0.52% active; Potency, µM (series often up to 57.1 µM), without a hit: top-dose activity change, negative = inhibition, most hits filed as inhibitors;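 also: plate controls were no compound for no effect and no enzyme for full effect; nearly all actives have a fitted effect of over 20% in size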
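20 mM phosphate pH 7.0 + 0.01% (detergent screen) or 0.0001% Triton X-100; 5.3 nM AmpC reagent; cpd preinc 15 min RT; nitrocefin (800 uM stock) to start; A480 q20 s × 4 min; Activity was normalised to no-enzyme and no-compound control wells.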
Starred values were filed as active, the others as inactive; ? = inconclusive; · = not tested or not shown. Shown are actives, neighbours in structure and some others; about 12% of the full set was active somewhere. Unless noted, calls follow the shape of the dose curve; as a rule, active = well fitted curve in the direction sought with a large enough effect; inconclusive = small, poorly fitted or top-dose-only effect, or another doubt; inactive = no such curve, though single readings can be large; an effect the other way counts as inactive or inconclusive. Potency is read from the fitted curve at half-maximal effect.

SMILES	Pf growth 48h	SARS PLpro yeast	Sm TGR block	AmpC detergent	Pf growth 96h	AmpC inh no detg
CCOC(=O)c1c(-c2ccc(C)o2)csc1NC(=O)CN1CCN(CC)CC1	7.5%	4.4%	50.1µM*	?	-12.2%	45.5%
Cc1ccc2c(c1)C(=O)C(=O)N2CC(=O)OC(C)C	46.4%	3.7%	13.2%	-14.5%	0.0294µM*	-4.8%
COCc1cc(Sc2ccc(Cl)cc2)nc(-c2ccccc2)n1	?	3.5%	-25.1%	?	0.0%	-14.3%
CCN1CCN(C(=O)CS(=O)(=O)Cc2nc(-c3ccccc3C)oc2C)CC1	48.5%	0.6%	-19.7%	-6.4%	29.1%	30.2%
COc1ccc(C(CCN2CCCC2)c2c(O)cc(OC)cc2OC)cc1 (stereo unspecified)	?	0.5%	?	5.4%	2.94µM*	-2.1%
Cc1ccc(C)c2sc(NC(=O)c3ccc(N4CCCCC4)c([N+](=O)[O-])c3)nc12	2.62µM*	-3.2%	5.7%	-0.2%	?	-19.9%
CCOC(=O)c1cccc(NC(=O)c2ccc(N(C)C)cc2)c1	161.5%	-9.4%	-7.4%	2.4%	30.9%	-36.0%
COc1cc(CNCCO)cc(Cl)c1OCc1ccc(Cl)cc1Cl	10.4µM*	-3.1%	9.8%	-8.7%	-2.0%	157.7%
Cc1ccc(C2NNC(=O)C2NC(=O)c2ccccc2)cc1 (stereo unspecified)	·	4.3%	-17.9%	?	86.6%	-35.5%
COc1ccc2[nH]c(=O)c(CN(C(=O)c3cccc(Cl)c3)c3ccccc3C)cc2c1	·	·	-6.3%	3.6%	·	·
CCOc1ccccc1C(=O)Nc1cc(C(=O)NCCc2ccccc2)ccc1Cl	?	-3.9%	4.8%	?	?	-32.1%
Cc1noc(C)c1S(=O)(=O)N1CCCC(C(=O)Nc2ccc(C(C)C)cc2)C1 (stereo unspecified)	·	·	11.4%	2.0%	·	·
C=CCN1C(=O)C(O)(CC(=O)c2ccc(OC)cc2OC)c2cc(Br)ccc21 (stereo unspecified)	11.7µM*	8.1%	-7.0%	-2.4%	-0.7%	?
CC(C)CNC(CC(=O)O)c1ccccc1 (stereo unspecified)	-25.0%	-0.5%	13.5%	5.4%	0.0%	-20.0%
CCOc1ccc(C2=Nn3c(nnc3-c3ccccc3OC)SC2)cc1	13.1µM*	-4.4%	5.6%	1.3%	?	7.0%
O=C(O)c1ccc(COc2c(F)c(F)c(F)c(F)c2F)o1	152.7%	-0.1%	44.7µM*	-9.3%	116.5%	-16.0%
CC(C)(C)C1CCC(OC(=O)C[N+]2(C)CCCC2)CC1 (stereo unspecified)	?	0.2%	4.8%	2.2%	70.9%	13.7%
COc1ccc(C)cc1NC(=O)C(Sc1nnc(Nc2cc(C)ccc2OC)s1)c1ccccc1 (stereo unspecified)	0.0%	17.4%	10.8%	-9.1%	10.4µM*	-12.9%
Oc1ccc(NCc2ccc(OCc3ccccc3Cl)cc2)cc1	·	·	35.5µM*	15.2%	·	·
CCn1c(SCC(=O)Nc2ccccc2-c2ccccc2)nnc1-c1ccoc1C	?	-11.6%	-34.8%	?	11.7µM*	19.8%
CCOC(=O)C1=C(C)NC(=O)NC1c1cn(-c2ccccc2)nc1-c1cccs1 (stereo unspecified)	?	-2.5%	-8.2%	?	?	22.4%
COc1ccc(OC)c(S(=O)(=O)Nc2ccc(F)cc2)c1	-12.0%	4.0%	13.1%	-7.8%	·	-23.5%
NC(=O)CC(NC(=O)c1ccc(Br)cc1)c1ccc(N2CCN(c3ccccc3)CC2)c([N+](=O)[O-])c1 (stereo unspecified)	14.6%	7.6%	10.8%	-14.7%	-15.5%	0.2%
O=[N+]([O-])c1ccc(N2CCN(CCO)CC2)cc1Sc1ccccn1	-28.1%	1.4%	8.5%	-3.3%	?	-3.6%
CS(=O)(=O)N1N=C(c2ccco2)CC1c1ccco1 (stereo unspecified)	-10.3%	-1.0%	20µM*	?	105.4%	-13.4%
